Where “and” joins values, the source holds several entries; their conditions need not be identical. Equal entries are not always repeated. Inconclusive results are not listed. Calls of active or inactive are those of the source. Unless noted, calls follow the shape of the dose curve; as a rule, active = well fitted curve in the direction sought with a large enough effect; inconclusive = small, poorly fitted or top-dose-only effect, or another doubt; inactive = no such curve, though single readings can be large; an effect the other way counts as inactive or inconclusive.
Experiments:
[1] = S16 Schwann cell PMP22 intronic element beta-lactamase assay (AID 624044; calls by dose curve;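 also: 0% = DMSO and -100% = potassium clavulanate positive control; nearly all actives have a fitted effect of over 15% in size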); settings: S16 rat Schwann cells, PMP22 element beta-lactamase FRET, 24 h; ratio activity, negative = inhibition: at 38.3 µM (top of the series) unless noted
In short: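 Beta-lactamase reporter under a PMP22 intronic regulatory element in stable S16 rat Schwann cells; 24 h compound exposure. 460 nm blue signal normalized between DMSO (0%) and potassium clavulanate, with 535 nm FRET tracking viability; curves classed by r2 and response.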

AS120 = assay: qHTS profiling for inhibitors of Plasmodium falciparum proliferation (AID 504749); also: nearly all actives have a fitted effect of over 60% in size; also: potency is read from the fitted curve at half-maximal effect;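 as to activity, negative = inhibition: 0% = DMSO vehicle and full inhibition = artemisinin control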; settings: P. falciparum in erythrocytes, SYBR Green DNA, 72 h; series mostly up to 28.7 µM
In short: (§1)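 SYBR Green fluorescence (ex 485 nm, em 535 nm) reports parasite DNA after 72 h compound exposure of infected red cells at 0.3% parasitemia, 2.5% hematocrit; signal normalized to 0.29 uM artemisinin and vehicle wells.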

CP215 = assay: as above; settings: P. falciparum in erythrocytes, SYBR Green DNA, 72 h; series mostly up to 28.7 µM
In short: as §1

CP265 = assay: as above; settings: P. falciparum in erythrocytes, SYBR Green DNA, 72 h; series mostly up to 12.8 µM
In short: as §1

CP268 = assay: as above; settings: P. falciparum in erythrocytes, SYBR Green DNA, 72 h; series mostly up to 28.7 µM
In short: as §1

CP325 = assay: as above; settings: P. falciparum in erythrocytes, SYBR Green DNA, 72 h; series mostly up to 28.7 µM
In short: as §1

JCK = assay: as above; settings: P. falciparum in erythrocytes, SYBR Green DNA, 72 h; series mostly up to 28.7 µM
In short: as §1

P93_24 = assay: as above; settings: P. falciparum in erythrocytes, SYBR Green DNA, 72 h; series mostly up to 28.7 µM
In short: as §1

PAD = assay: as above; settings: P. falciparum in erythrocytes, SYBR Green DNA, 72 h; series mostly up to 28.7 µM
In short: as §1

PC15 = assay: as above; settings: P. falciparum in erythrocytes, SYBR Green DNA, 72 h; series mostly up to 28.7 µM
In short: as §1

PC26 = assay: as above; settings: P. falciparum in erythrocytes, SYBR Green DNA, 72 h; series mostly up to 28.7 µM
In short: as §1

SC27B = assay: as above; settings: P. falciparum in erythrocytes, SYBR Green DNA, 72 h; series mostly up to 28.7 µM
In short: as §1

TAB113 = assay: as above; settings: P. falciparum in erythrocytes, SYBR Green DNA, 72 h; series mostly up to 28.7 µM
In short: as §1

W2 = assay: as above; settings: P. falciparum in erythrocytes, SYBR Green DNA, 72 h; series mostly up to 12.8 µM
In short: as §1

CP237 = assay: as above; settings: P. falciparum in erythrocytes, SYBR Green DNA, 72 h; series mostly up to 28.7 µM
In short: as §1

DIV14 = assay: as above; settings: P. falciparum in erythrocytes, SYBR Green DNA, 72 h; series mostly up to 28.7 µM
In short: as §1

DIV17 = assay: as above; settings: P. falciparum in erythrocytes, SYBR Green DNA, 72 h; series mostly up to 28.7 µM
In short: as §1

ICS = assay: as above; settings: P. falciparum in erythrocytes, SYBR Green DNA, 72 h; series mostly up to 28.7 µM
In short: as §1

[2] = molecular target: DNA dC->dU-editing enzyme APOBEC-3G (Homo sapiens) (UniProt Q9HC16); assay: qHTS for inhibitors of Vif-A3G interactions: Validation (AID 588379); also: 0% is about no effect
In short: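 Yellow fluorescence (Ex 488, Em 500-530) of Vif-coexpressing HeLa A3G-eYFP cells, scanned by Acumen cytometer, reports blocked A3G degradation. Cells plated at 700/well overnight at 37 deg C before compound addition, then a further overnight compound incubation at 37 deg C.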

[3] = qHTS assay for cell viability of HEK293 cells (AID 743288); settings: ATP luminescence (CellTiter-Glo), 18 h; max response: stronger effect = lower value; also: % is scaled to controls: 0 for no effect and ±100 for the full control effect; nearly all actives have a fitted effect of over 50% in size
In short: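 ATP luminescence (CellTiter-Glo) reports metabolically competent cell number after parental HEK293 cells, 2,000/well, were treated with DMSO-dissolved compounds for 18 h at 37 C; reagent incubation 30 min, room temperature.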

Chain of DNA dC->dU-editing enzyme APOBEC-3G (Homo sapiens) (Q9HC16 whole entry, looked up): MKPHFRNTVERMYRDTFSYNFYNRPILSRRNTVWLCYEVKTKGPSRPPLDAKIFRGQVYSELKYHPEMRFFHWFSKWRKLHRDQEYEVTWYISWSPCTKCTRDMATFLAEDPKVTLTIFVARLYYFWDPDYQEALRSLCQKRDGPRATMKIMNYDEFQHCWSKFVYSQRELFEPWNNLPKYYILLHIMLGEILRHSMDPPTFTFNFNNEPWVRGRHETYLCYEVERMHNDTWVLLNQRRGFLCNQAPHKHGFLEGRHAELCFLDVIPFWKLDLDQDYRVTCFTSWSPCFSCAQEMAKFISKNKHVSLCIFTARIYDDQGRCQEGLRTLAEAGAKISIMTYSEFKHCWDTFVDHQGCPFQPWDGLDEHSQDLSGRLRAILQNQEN

CC([C@H](O)c1ccccc1)N(C)C (stereo not given in full)
active: Potency (W2) 6.75 µM
inactive: Potency [1] | Potency (AS120) | Potency (CP215) | Potency (CP265) | Potency (CP268) | Potency (CP325) | Potency (JCK) | Potency (P93_24) | Potency (PAD) | Potency (PC15) | Potency (PC26) | Potency (SC27B) | Potency (TAB113)

CNc1ccc(C(=O)CC(O)CCC(C)C2OC(=O)CC(O)CC(=O)CC(O)CC(O)CC(O)CC(O)CC3(O)CC(O)C(C(=O)OC)C(CC(O[C@@H]4OC(C)C(O)C(N)C4O)/C=C/C=C/C=C/C=C/C=C/C=C/C=C/C2C)O3)cc1 (stereo not given in full)
inactive: Potency (AS120) | Potency (CP215) | Potency (CP237) | Potency (CP265) | Potency (CP268) | Potency (CP325) | Potency (DIV14) | Potency (DIV17) | Potency (JCK) | Potency (P93_24) | Potency (PAD) | Potency (PC15) | Potency (PC26) | Potency (SC27B) | Potency (W2)

CC[C@@H]1[C@@H]2C[C@H]3[C@H]4N(C)c5ccccc5[C@@]45C[C@@H]([C@@H]2[C@@H]5O)N3[C@H]1O
inactive: Potency [1] | Potency (CP265) | Potency (CP268) | Potency (CP325) | Potency (JCK) | Potency (PC26) | Potency (SC27B) | Potency (TAB113)

Clc1ccc([C@@H](OCCN2CCCCC2)c2ccccc2)cc1
inactive: Potency [1] | Potency (CP237)
active: Potency (DIV17) 4.55 µM | Potency (ICS) 1.58 µM | Potency (P93_24) 3.55 µM | Potency (PC15) 3.16 µM | Potency (W2) 1.81 µM

C[C@@H]1O[C@H](O[C@@H]2C=C3CC[C@H]4[C@@H](CC[C@]5(C)[C@@H](c6ccc(=O)oc6)CC[C@]45O)[C@@]3(C)CC2)[C@@H](O)[C@H](O)[C@@H]1O
inactive: Potency [1] | Potency (AS120) | Potency (CP215) | Potency (CP237) | Potency (CP265) | Potency (CP268) | Potency (CP325) | Potency (DIV14) | Potency (DIV17) | Potency (ICS) | Potency (JCK) | Potency (P93_24) | Potency (PAD) | Potency (SC27B) | Potency (TAB113) | Potency (W2)

COc1cc(N)c(Cl)cc1C(=O)N[C@@H]1CN2CCC1CC2
inactive: outcome [2] | Potency [1] | Potency (AS120) | Potency (CP215) | Potency (CP237) | Potency (CP265) | Potency (CP268) | Potency (CP325) | Potency (DIV14) | Potency (DIV17) | Potency (ICS) | Potency (JCK) | Potency (P93_24) | Potency (PAD) | Potency (PC15) | Potency (PC26) | Potency (SC27B) | Potency (TAB113)

C[N+]1=Cc2cc3c(cc2CC1)OCO3
inactive: outcome [2]

CC[C@@]1(c2ccc(N)cc2)CCC(=O)NC1=O
inactive: Potency (AS120) | Potency (CP215) | Potency (CP237) | Potency (CP265) | Potency (CP268) | Potency (CP325) | Potency (DIV14) | Potency (DIV17) | Potency (ICS) | Potency (JCK) | Potency (P93_24) | Potency (PAD) | Potency (PC15) | Potency (PC26) | Potency (SC27B) | Potency (TAB113)

C=C[C@H]1CN2CC[C@H]1C[C@H]2c1[nH]c2ccccc2c1CCO
inactive: outcome [2]

COc1nc(NC(C)C)nc(NC(C)C)n1
inactive: max response [3] -7.69%

CC(C)(C)[C@]1(O)C[C@@H]2OC(=O)C[C@@]23C(=O)O[C@@H]2OC(=O)[C@H](O)[C@]213
inactive: outcome [2]

C=CC1CN2CCC1CC2C(OC(=O)OCC)c1ccnc2ccc(OC)cc12 (stereo not given)
active: Potency (AS120) 7.94 µM | Potency (CP215) 12 µM | Potency (CP237) 7.08 µM | Potency (CP265) 5.01 µM | Potency (CP325) 13.5 µM | Potency (DIV14) 6.01 µM | Potency (DIV17) 13.5 µM | Potency (ICS) 3.98 µM | Potency (P93_24) 7.94 µM | Potency (PAD) 6.31 µM | Potency (PC15) 3.98 µM | Potency (PC26) 6.01 µM | Potency (TAB113) 8.91 µM | Potency (W2) 2.13 µM
inactive: Potency [1]

CCc1cccc(C)c1N(C(=O)CCl)C(C)COC (stereo not given)
inactive: max response [3] -14.8%

O=C1CCCC2[C@@H]3CCCN4CCC[C@@H](CN12)C34 (stereo not given in full)
inactive: outcome [2]

CC(C)OC(=O)Nc1cccc(Cl)c1
inactive: max response [3] -6.02%

CC[C@@H]1CN2CC[C@@H]1C[C@H]2[C@H](O)c1ccnc2ccc(OC)cc12
inactive: outcome [2]

CC1CC[C@@]2(NC1)O[C@@H]1C[C@H]3C4CC=C5C[C@@H](O)CC[C@]5(C)C4CC[C@]3(C)[C@H]1[C@@H]2C (stereo not given in full)
inactive: outcome [2]

O=C(O)COc1cc(Cl)c(Cl)cc1Cl
inactive: max response [3] -0.339%

CC(C)CC(CN)CC(=O)O (stereo not given)
inactive: Potency [1]

CCCCSP(=O)(SCCCC)SCCCC
inactive: max response [3] -3.57%

CNC(=O)Oc1cccc2c1OC(C)(C)O2
inactive: max response [3] -19.8%

CNC(C)[C@@H](O)c1ccccc1 (stereo not given in full)
inactive: Potency [1] | Potency (AS120) | Potency (CP215) | Potency (CP237) | Potency (CP265) | Potency (CP268) | Potency (CP325) | Potency (DIV14) | Potency (DIV17) | Potency (ICS) | Potency (JCK) | Potency (P93_24) | Potency (PAD) | Potency (PC15) | Potency (PC26) | Potency (SC27B) | Potency (TAB113)

C[C@]12CCC3C(CC[C@H]4C[C@@H](O)CC[C@]34C)[C@@H]1CCC2=O (stereo not given in full)
inactive: outcome [2]

CC(C)(C)C(=O)C(Oc1ccc(Cl)cc1)n1cncn1 (stereo not given)
inactive: max response [3] -10.8% and -21.2%

CCN1C[C@@]2(COC(=O)c3ccccc3N3C(=O)CC(C)C3=O)CC[C@H](OC)[C@]34C5C[C@@H]6[C@@H](OC)C[C@@](O)(C5[C@H]6OC)[C@@](O)(C13)[C@@H](OC)C24 (stereo not given in full)
inactive: outcome [2]

C[C@]1(C(=O)O)CCC[C@]2(C)c3cc(O)ccc3CC[C@@H]12
inactive: outcome [2]

N#Cc1c(Cl)cccc1Cl
inactive: max response [3] 0.0704%

CNC(=O)Oc1ccccc1OC(C)C
inactive: max response [3] -6.22%

CC(C)(O)[C@@H]1C2OC(=O)[C@@H]1[C@]1(O)C[C@H]3O[C@]34C(=O)O[C@H]2[C@]14C
inactive: outcome [2]

CCC(=O)Nc1ccc(Cl)c(Cl)c1
inactive: max response [3] 1.17%

CCS(=O)CCSP(=O)(OC)OC (stereo not given)
inactive: max response [3] -4.96%

COP(N)(=O)SC (stereo not given)
inactive: max response [3] -4.36% and -1.51%

C=C[C@H]1CN2CCC1C[C@@H]2C(O)c1ccnc2ccccc12 (stereo not given in full)
inactive: outcome [2]
